These results are taken from PubChem BioAssay (EPA / NIEHS).

The target of assay [1] is Myc proto-oncogene protein (Homo sapiens) (UniProt P01106). In words: ATG_Myc_CIS: Attagene CIS-FACTORIAL HepG2 Assay for human Myelocytomatosis (Myc) Proto-Oncogene Transcription Factor (AID 2282990). Conditions: HepG2, Attagene cis-reporter transcription factor activity; actives raise or lower the signal. Put shortly:
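HepG2, transient MRTU transfection (cis promoters, endogenous TFs); 24 h dosing; TriZol RNA → oligo(dT) RT → PCR → 6-FAM primer extension → HpaI cut → CE. Bidirectional fit vs DMSO.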

The nature of assay [2]: ATG_NF_kB_CIS: Attagene CIS-FACTORIAL HepG2 Assay for human Nuclear Factor Kappa B (NF-kB) (AID 2282991). Conditions: HepG2 Attagene cis-factorial NF-kB reporter mRNA; actives raise or lower the signal. An outline of the steps: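 Endpoint from a 52-component multiplexed HepG2 reporter panel: cis-regulated transcription units transiently transfected, 24 h dosing, reporter mRNA quantified by RT-PCR and capillary electrophoresis, scored as increase or decrease against DMSO.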

The nature of assay [3]: ATG_NRF2_ARE_CIS: Attagene CIS-FACTORIAL HepG2 Assay for human Nuclear Factor Erythroid 2 Related Factor 2 (NFR2) response to Antioxidant Response Elements (ARE) (AID 2282992).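 For AC50: reporter mRNA level measured by RT-PCR and capillary electrophoresis fluorescence.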 Conditions: HepG2 Attagene ARE/NRF2 reporter, transcription factor activity; actives raise or lower the signal. Put shortly: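 HepG2 cells transiently transfected with multiplexed cis-regulated reporter transcription units measure endogenous transcription factor activity. Reporter mRNA at 24 h is quantified by RT-PCR, fluorescent labelling and capillary electrophoresis, with bidirectional fitting relative to DMSO.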

Assay [4] in a line: ATG_Oct_MLP_CIS: Attagene CIS-FACTORIAL HepG2 Assay for human Octamer-Binding Transcription Factor (Oct) (AID 2282993). Conditions: HepG2 Attagene cis-factorial Oct reporter, mRNA; actives raise or lower the signal. An outline of the steps:
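HepG2, transient MRTU transfection, cis promoter elements; 24 h dosing; RT-PCR/CE fluorescence read-out of reporter mRNA; fit both directions vs DMSO.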

The target in assay [5] is Cellular tumor antigen p53 (Homo sapiens) (UniProt P04637). The assay is described as follows: ATG_p53_CIS: Attagene CIS-FACTORIAL HepG2 Assay for human p53 Transcription Factor (AID 2282994). Conditions: HepG2 p53 cis-element reporter, Attagene mRNA; actives raise or lower the signal. Put shortly: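 HepG2 cells transiently transfected with multiplexed cis-regulated reporter transcription units read endogenous TF activity. After 24 h compound exposure, reporter mRNA was quantified by RT-PCR, fluorescent labelling, HpaI digestion and capillary electrophoresis; bidirectional fits versus DMSO baseline.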

Assay [6] has as its target human Peroxisome Proliferator-activated Receptor alpha (PPARa), PPARA (gene 5465) (UniProt Q07869). In words: ATG_PPARa_TRANS: Attagene TRANS-FACTORIAL HepG2 Assay for human Peroxisome Proliferator-activated Receptor alpha (PPARa) (AID 2283001; active = hit-call score of the fitted dose curve at least 0.9, where 1 is the maximum;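 for AC50: potency for gain of reporter signal over DMSO so agonist or activator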). An outline of the steps:
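Read-out is fluorescence of reporter cDNA fragments resolved by capillary electrophoresis after RT-PCR. Human HepG2 liver cells carried transfected PPARa-Gal4 chimera and GAL4-UAS reporter units, treated 24 h; activity scored as increase over DMSO.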

Assay [7] addresses Peroxisome proliferator-activated receptor gamma (Homo sapiens) (UniProt P37231). In words: ATG_PPARg_TRANS: Attagene TRANS-FACTORIAL HepG2 Assay for human Peroxisome Proliferator-activated Receptor-gamma (PPARg) (AID 2283007; active = hit-call score of the fitted dose curve at least 0.9, where 1 is the maximum). An outline of the steps: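 Endpoint reflects upward reporter mRNA change versus DMSO controls. Setup: transiently transfected HepG2, GAL4-UAS reporters driven by chimeric NR-Gal4, 24 h incubation, RT-PCR with capillary electrophoresis read-out.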

The target of assay [8] is human RAR-related Orphan Receptor beta (RORb), RORB (gene 6096) (UniProt Q92753). The assay is described as follows: ATG_RORb_TRANS: Attagene TRANS-FACTORIAL HepG2 Assay for human RAR-related Orphan Receptor beta (RORb) (AID 2283010; active = hit-call score of the fitted dose curve at least 0.9, where 1 is the maximum). An outline of the steps:
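HepG2 cells transiently transfected with GAL4-UAS reporter units expressing chimeric NR-Gal4 protein; reporter mRNA measured 24 h after dosing by RT-PCR, 6-FAM labelling and capillary electrophoresis. Gain-of-signal fitted relative to DMSO baseline.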

Assay [9] concerns the target Nuclear receptor subfamily 1 group I member 2 (Homo sapiens) (UniProt O75469). In words: ATG_PXR_TRANS: Attagene TRANS-FACTORIAL HepG2 Assay for human Pregnane X Receptor (PXR) (AID 2283008; active = hit-call score of the fitted dose curve at least 0.9, where 1 is the maximum). An outline of the steps:
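HepG2 cells transiently transfected with multiple reporter units, here a PXR-GAL4 chimera driving a GAL4-UAS reporter; 24 h compound exposure. Reporter mRNA measured by RT-PCR, FAM labelling and capillary electrophoresis; gain of signal fitted against DMSO baseline.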

The target of assay [10] is human RAR-related Orphan Receptor gamma (RORg), RORC (gene 6097) (UniProt P51449). The assay is described as follows: ATG_RORg_TRANS: Attagene TRANS-FACTORIAL HepG2 Assay for human RAR-related Orphan Receptor gamma (RORg) (AID 2283011; active = hit-call score of the fitted dose curve at least 0.9, where 1 is the maximum). Put shortly:
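Reporter transcripts from a transfected RORg-GAL4 chimera in HepG2 cells were quantified 24 h after dosing by RT-PCR, 6-FAM labelling, HpaI digestion and capillary electrophoresis; increases over DMSO baseline were fitted.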

The target of assay [11] is human Retinoic Acid Receptor gamma (RARg), RARG (gene 5916) (UniProt P13631). The assay is described as follows: ATG_RARg_TRANS: Attagene TRANS-FACTORIAL HepG2 Assay for human Retinoic Acid Receptor gamma (RARg) (AID 2283009; active = hit-call score of the fitted dose curve at least 0.9, where 1 is the maximum). Put shortly: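 HepG2 transiently transfected with GAL4-UAS reporter units and chimeric NR-Gal4 constructs; 24 h compound exposure. Reporter mRNA quantified by RT-PCR, FAM labeling, HpaI digestion and capillary electrophoresis; gain-of-signal versus DMSO.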

The target in assay [12] is human Peroxisome Proliferator-activated Receptor delta (PPARd), PPARD (gene 5467) (UniProt Q03181). In words: ATG_PPARd_TRANS: Attagene TRANS-FACTORIAL HepG2 Assay for human Peroxisome Proliferator-activated Receptor delta (PPARd) (AID 2283002; active = hit-call score of the fitted dose curve at least 0.9, where 1 is the maximum). Put shortly:
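Transient HepG2 transfection (multiple GAL4-UAS RTUs, chimeric receptor-Gal4); 24 h dosing; total RNA → oligo(dT) RT → PCR → 6-FAM primer extension → HpaI cut → CE. Positive direction vs DMSO.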

For assay [13], the target named is Retinoic acid receptor alpha (Homo sapiens) (UniProt P10276). The assay is described as follows: ATG_RARa_TRANS: Attagene TRANS-FACTORIAL HepG2 Assay for human Retinoic Acid Receptor alpha (RARa) (AID 2283005; active = hit-call score of the fitted dose curve at least 0.9, where 1 is the maximum). Put shortly: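 Reporter transcripts, measured by RT-PCR with fluorescent labeling and capillary electrophoresis after 24 h dosing, reflect activity of an exogenous human RARa–GAL4 fusion in transiently transfected HepG2. Fitted for increase relative to DMSO.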

Records with an inconclusive call do not appear. Calls of active or inactive are those of the source. Rule for the calls, unless noted: active = hit-call score of the fitted dose curve at least 0.9, where 1 is the maximum; inactive = score below 0.9.

Sequence of human RAR-related Orphan Receptor beta (RORb), RORB (gene 6096) (Q92753 whole entry, looked up, the tested form may be a part): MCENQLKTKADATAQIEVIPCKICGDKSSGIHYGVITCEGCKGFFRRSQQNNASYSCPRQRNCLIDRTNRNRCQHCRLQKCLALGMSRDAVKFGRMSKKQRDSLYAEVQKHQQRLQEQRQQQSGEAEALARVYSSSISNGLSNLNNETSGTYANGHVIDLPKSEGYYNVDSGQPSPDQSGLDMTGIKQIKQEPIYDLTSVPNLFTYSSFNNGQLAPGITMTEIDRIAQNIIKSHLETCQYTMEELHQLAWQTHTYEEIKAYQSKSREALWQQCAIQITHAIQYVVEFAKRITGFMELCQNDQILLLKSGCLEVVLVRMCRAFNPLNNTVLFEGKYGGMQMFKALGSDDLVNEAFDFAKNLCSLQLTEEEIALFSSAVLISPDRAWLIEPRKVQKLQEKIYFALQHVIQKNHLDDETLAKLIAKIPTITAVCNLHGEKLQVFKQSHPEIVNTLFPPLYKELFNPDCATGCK
Sequence of Retinoic acid receptor alpha (Homo sapiens) (P10276 whole entry, looked up, the tested form may be a part): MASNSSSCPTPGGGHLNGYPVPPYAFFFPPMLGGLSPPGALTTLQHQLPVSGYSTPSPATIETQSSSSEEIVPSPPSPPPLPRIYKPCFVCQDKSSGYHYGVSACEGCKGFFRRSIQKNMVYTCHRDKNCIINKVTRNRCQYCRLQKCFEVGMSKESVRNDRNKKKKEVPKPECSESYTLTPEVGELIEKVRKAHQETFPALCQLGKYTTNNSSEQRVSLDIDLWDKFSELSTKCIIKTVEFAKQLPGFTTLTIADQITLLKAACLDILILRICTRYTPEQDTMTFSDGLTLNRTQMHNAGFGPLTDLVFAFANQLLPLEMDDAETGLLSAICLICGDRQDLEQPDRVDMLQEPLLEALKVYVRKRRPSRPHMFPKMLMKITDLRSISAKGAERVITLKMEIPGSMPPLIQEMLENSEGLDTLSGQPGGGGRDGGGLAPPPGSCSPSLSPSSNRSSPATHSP
Sequence of Cellular tumor antigen p53 (Homo sapiens) (P04637 whole entry, looked up): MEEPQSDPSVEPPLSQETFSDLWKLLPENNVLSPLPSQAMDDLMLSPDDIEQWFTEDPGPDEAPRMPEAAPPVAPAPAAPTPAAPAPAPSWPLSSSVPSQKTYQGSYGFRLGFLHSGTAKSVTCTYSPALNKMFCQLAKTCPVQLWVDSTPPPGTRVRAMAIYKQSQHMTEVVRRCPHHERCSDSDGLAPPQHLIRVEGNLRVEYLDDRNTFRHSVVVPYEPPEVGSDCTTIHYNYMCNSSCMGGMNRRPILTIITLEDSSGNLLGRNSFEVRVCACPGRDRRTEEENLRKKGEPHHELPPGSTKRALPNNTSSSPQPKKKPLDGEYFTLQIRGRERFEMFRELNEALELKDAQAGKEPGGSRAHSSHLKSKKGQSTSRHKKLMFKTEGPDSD
Sequence of human Peroxisome Proliferator-activated Receptor delta (PPARd), PPARD (gene 5467) (Q03181 whole entry, looked up, the tested form may be a part): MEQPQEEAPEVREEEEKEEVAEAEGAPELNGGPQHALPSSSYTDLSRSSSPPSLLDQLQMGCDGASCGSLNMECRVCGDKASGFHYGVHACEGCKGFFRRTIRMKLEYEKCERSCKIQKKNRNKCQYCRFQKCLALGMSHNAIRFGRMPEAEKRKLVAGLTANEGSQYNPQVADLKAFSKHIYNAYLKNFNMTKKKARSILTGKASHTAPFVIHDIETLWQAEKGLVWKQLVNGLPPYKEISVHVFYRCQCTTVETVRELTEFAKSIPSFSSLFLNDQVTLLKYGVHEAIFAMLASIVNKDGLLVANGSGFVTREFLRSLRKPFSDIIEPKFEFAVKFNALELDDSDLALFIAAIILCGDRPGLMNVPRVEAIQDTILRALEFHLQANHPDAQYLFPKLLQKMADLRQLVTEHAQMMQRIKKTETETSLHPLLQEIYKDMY
Sequence of human Peroxisome Proliferator-activated Receptor alpha (PPARa), PPARA (gene 5465) (Q07869 whole entry, looked up, the tested form may be a part): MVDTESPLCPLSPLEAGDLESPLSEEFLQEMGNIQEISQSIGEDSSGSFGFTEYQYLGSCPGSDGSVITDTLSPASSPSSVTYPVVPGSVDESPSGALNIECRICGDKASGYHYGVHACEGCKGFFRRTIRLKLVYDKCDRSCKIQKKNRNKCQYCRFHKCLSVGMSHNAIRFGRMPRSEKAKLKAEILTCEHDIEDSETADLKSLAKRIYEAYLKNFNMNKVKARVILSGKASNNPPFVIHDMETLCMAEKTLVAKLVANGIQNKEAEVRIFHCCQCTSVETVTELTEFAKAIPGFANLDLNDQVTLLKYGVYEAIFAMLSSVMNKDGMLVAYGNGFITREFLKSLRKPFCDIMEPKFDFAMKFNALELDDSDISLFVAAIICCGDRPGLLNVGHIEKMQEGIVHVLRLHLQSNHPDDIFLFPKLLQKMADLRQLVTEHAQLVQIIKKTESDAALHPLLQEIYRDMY
Sequence of Myc proto-oncogene protein (Homo sapiens) (P01106 whole entry, looked up): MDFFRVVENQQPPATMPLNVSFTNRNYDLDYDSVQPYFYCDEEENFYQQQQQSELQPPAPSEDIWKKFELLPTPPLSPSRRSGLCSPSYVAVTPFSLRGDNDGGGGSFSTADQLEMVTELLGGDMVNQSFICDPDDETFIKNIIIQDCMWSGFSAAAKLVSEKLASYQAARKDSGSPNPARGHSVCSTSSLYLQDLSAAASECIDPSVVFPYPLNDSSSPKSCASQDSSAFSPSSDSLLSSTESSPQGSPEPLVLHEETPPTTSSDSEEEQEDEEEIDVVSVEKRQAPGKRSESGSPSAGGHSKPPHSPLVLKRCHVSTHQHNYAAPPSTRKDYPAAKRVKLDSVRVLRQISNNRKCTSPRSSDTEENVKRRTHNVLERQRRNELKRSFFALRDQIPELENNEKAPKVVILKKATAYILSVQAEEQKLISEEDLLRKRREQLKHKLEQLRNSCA
Sequence of human Retinoic Acid Receptor gamma (RARg), RARG (gene 5916) (P13631 whole entry, looked up, the tested form may be a part): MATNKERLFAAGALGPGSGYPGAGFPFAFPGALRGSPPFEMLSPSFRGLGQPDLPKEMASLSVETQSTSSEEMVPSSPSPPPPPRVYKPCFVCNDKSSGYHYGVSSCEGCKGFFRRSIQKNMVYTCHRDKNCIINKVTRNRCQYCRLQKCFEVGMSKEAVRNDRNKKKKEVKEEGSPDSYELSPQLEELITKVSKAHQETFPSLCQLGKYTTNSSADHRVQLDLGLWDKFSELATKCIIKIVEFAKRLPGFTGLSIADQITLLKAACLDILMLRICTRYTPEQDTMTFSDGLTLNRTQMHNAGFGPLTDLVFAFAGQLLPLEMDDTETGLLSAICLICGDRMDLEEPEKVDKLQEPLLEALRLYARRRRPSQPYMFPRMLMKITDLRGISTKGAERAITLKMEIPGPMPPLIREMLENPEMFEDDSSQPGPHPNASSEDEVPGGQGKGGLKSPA
Sequence of Nuclear receptor subfamily 1 group I member 2 (Homo sapiens) (O75469 whole entry, looked up, the tested form may be a part): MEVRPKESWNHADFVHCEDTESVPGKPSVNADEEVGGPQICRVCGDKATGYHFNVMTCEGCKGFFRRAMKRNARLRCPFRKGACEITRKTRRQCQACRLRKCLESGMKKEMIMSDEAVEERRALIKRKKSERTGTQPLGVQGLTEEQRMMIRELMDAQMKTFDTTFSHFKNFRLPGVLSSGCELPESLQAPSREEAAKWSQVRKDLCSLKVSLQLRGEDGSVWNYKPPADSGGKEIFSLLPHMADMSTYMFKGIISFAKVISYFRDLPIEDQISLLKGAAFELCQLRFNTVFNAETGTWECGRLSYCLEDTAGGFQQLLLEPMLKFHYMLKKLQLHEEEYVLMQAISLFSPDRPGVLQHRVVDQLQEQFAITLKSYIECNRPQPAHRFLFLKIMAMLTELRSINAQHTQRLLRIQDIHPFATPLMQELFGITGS
Sequence of human RAR-related Orphan Receptor gamma (RORg), RORC (gene 6097) (P51449 whole entry, looked up, the tested form may be a part): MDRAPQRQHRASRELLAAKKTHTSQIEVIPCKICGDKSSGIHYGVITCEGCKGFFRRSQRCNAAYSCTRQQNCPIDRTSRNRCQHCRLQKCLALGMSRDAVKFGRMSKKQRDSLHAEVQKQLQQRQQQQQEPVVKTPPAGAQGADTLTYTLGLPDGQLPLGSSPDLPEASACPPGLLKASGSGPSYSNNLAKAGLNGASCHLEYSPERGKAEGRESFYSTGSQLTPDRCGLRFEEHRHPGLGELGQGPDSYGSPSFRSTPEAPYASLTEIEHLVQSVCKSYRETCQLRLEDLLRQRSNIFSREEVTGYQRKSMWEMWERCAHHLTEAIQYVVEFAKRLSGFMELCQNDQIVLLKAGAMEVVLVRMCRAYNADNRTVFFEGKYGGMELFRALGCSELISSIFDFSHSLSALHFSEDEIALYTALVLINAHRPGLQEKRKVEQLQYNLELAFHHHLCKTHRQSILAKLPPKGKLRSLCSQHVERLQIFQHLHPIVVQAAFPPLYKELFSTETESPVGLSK
Sequence of Peroxisome proliferator-activated receptor gamma (Homo sapiens) (P37231 whole entry, looked up, the tested form may be a part): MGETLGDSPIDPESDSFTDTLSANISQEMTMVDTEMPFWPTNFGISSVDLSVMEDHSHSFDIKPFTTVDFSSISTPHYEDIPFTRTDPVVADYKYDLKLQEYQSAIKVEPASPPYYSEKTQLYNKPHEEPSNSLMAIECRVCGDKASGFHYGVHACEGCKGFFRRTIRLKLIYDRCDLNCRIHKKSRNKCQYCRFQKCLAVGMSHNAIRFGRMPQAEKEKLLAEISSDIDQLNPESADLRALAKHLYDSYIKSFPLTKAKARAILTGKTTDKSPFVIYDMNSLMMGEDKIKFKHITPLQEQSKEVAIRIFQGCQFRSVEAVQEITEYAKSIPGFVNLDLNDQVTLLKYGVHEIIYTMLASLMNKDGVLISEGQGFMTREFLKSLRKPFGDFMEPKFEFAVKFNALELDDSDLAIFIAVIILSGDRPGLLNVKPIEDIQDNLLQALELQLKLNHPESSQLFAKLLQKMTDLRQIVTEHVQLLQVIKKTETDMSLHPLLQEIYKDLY

Broadly, the AC50 is the midpoint of the concentration-response curve, whichever way the signal moves. In the case of `CC(C)C[C@H](NC(=O)OCC1c2ccccc2-c2ccccc21)C(=O)O`, the result in assay [1], in assay [2], in assay [4], in assay [5] and in assay [8] was inactive. Also, the AC50 was 31.1 µM (active) in assay [3], 40 µM (active) in [6] and 23.1 µM (active) in assay [7].
For `Cc1ccc(OC(=O)c2ccccc2O)cc1`, the compound was classed as inactive in [1], in assay [2], in [4], in [5], in assay [6] and in assay [7]. For the same compound, the compound was called inactive in [9] and in [10]. Besides, in assay [3], the AC50 is 51.2 µM (active).
`C#CC(C)(O)CC(C)C` (stereo not drawn): the compound was classed as inactive in assay [1], in assay [2], in [3], in assay [4], in assay [5] and in assay [6]. The compound was called inactive in assay [7], in [9] and in assay [11].
For `COC(C)(C)CCCC(C)CC=O` (stereo not drawn), the compound was classed as inactive in assay [1], in assay [2], in assay [3], in assay [4], in [5] and in [12]. In addition, the compound was classed as inactive in [13], in assay [7] and in [9].
For the compound `C=CCOC(=O)CCCCCC`, the compound was classed as inactive in assay [1], in [2], in [3], in assay [4], in assay [5] and in [12]. Further, the call in assay [7], in [9], in assay [8] and in [10] was inactive.
Consider `CCC(Cl)C(Cl)C(Cl)CC(Cl)C(Cl)C(C)Cl` (stereo not drawn), for which the result in assay [1], in assay [2], in [4], in [5] and in assay [12] was inactive. Also, the AC50 in assay [3] was 43.4 µM (active); in assay [7] it was 22.3 µM (active); in assay [9] it was 1.74 µM (active).
`CC(C)C(OC(=O)c1ccccc1)C(C)(C)COC(=O)c1ccccc1` (stereo not drawn): the outcome in assay [1], in [2], in [3], in assay [4], in assay [5] and in [12] was inactive. For the same compound, the result in [7] and in assay [11] was inactive. Also, the AC50 in [9] was 2.45 µM (active).
In the case of `CCOC(=O)CCc1ccccc1`, the outcome in [1], in assay [2], in assay [3], in [4], in [5] and in assay [6] was inactive. The compound was classed as inactive in assay [7], in assay [9], in assay [11] and in assay [10].
With `O=C1NC2NC(=O)NC2N1` (stereo not drawn), the compound was classed as inactive in assay [1], in [2], in [3], in assay [5], in [12] and in [13]. In addition, the outcome in assay [7] and in assay [10] was inactive. In addition, the half-maximal activity concentration (AC50) in assay [4] is 0.167 µM (active).
On to `CCOC(=O)CC(C)O` (stereo not drawn), for which the call in [1], in [2], in [3], in assay [4], in assay [5] and in [6] was inactive. In addition, the call in [7], in [9], in [11] and in [10] was inactive.
`O=C(Nc1ccc([N+](=O)[O-])cc1)Nc1ccc([N+](=O)[O-])cc1` (tested in a mixture with another compound): the compound was classed as inactive in assay [1], in assay [2], in assay [3], in assay [4], in assay [5] and in [6]. Further, the result in [7], in assay [9] and in assay [11] was inactive.
`Nc1ccccc1[N+](=O)[O-]`: the compound was called inactive in assay [1], in assay [2], in assay [3], in assay [4], in assay [5] and in assay [12]. The compound was called inactive in assay [7].
`CCOC(=O)c1ccc(N)cc1`: the compound was classed as inactive in assay [1], in [2], in [3], in assay [4], in assay [5] and in assay [6]. Also, the compound was called inactive in [7], in assay [9] and in assay [10].
With `COCCc1ccc(OCC(O)CNC(C)C)cc1` (stereo not drawn), the compound was called inactive in [1], in assay [2], in assay [3], in assay [4], in assay [5] and in assay [12]. For the same compound, the call in [13], in assay [7] and in [9] was inactive.
`COc1ccc(N)c([N+](=O)[O-])c1`: the result in [1], in assay [2], in assay [3], in assay [4], in assay [5] and in [12] was inactive. Moreover, the compound was classed as inactive in assay [7], in [9] and in assay [8].
On to `COc1ccc(N=Nc2cc(C)c(N=Nc3ccc(S(=O)(=O)O)cc3)cc2OC)cc1`, for which the compound was classed as inactive in assay [1], in assay [2], in assay [4], in [5], in assay [12] and in assay [9]. Moreover, in assay [10], the outcome was inactive. Further, the AC50 is 25.7 µM (active) in assay [3] and 25.4 µM (active) in assay [7].
For the compound `CCN(CCC#N)c1ccc(N=Nc2ccc([N+](=O)[O-])cc2)cc1`, the compound was called inactive in assay [1], in assay [2], in [4], in assay [5], in [6] and in assay [7]. For the same compound, the outcome in [9], in assay [8] and in assay [10] was inactive. Besides, the AC50 in [3] is 64.7 µM (active).
